{"source": "the supplement of paper PMC9694430", "data": [{"tested_on": "LOC_OS01G57100-cb003", "assay": "thermal shift delta Tm vs DMSO control; higher = stronger stabilization (binding)", "conditions": "12.5 µM; protein concentration 2 µM", "outline": "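Purified, E. coli-expressed rice kinase domain constructs were tested by differential scanning fluorimetry in 96-well plates: 19.5 μl of 2 μM kinase in 100 mM potassium phosphate pH 7.5, 150 mM NaCl, 10% glycerol, 5 × SYPRO Orange, plus compound in DMSO. Fluorescence was read from 25°C to 95°C at 0.05°C/s. Melting temperatures came from Boltzmann fits, and the shift is the triplicate mean relative to protein with DMSO alone.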", "units": {"thermal shift delta Tm": "°C"}, "values": [{"compound": "Oc1c2ccccc2c2c3c(cccc13)N=N2", "thermal shift delta Tm": 1.83}, {"compound": "CSc1cccc(Nc2ncc3cc(-c4c(Cl)cccc4Cl)c(=O)n(C)c3n2)c1", "thermal shift delta Tm": 1.54}, {"compound": "COc1cc(Nc2ncc(F)c(Nc3ccc4c(n3)NC(=O)C(C)(C)O4)n2)cc(OC)c1OC", "note": "[R406 (free base)]", "thermal shift delta Tm": 5.12}, {"compound": "Cc1cn(-c2cc(NC(=O)c3ccc(C)c(Nc4nccc(-c5cnccn5)n4)c3)cc(C(F)(F)F)c2)cn1", "note": "[Radotinib]", "thermal shift delta Tm": 1.49}, {"compound": "CN1CCN(Cc2ccc(-c3cnc4[nH]cc(-c5ccc6[nH]ccc6c5)c4c3)cc2)CC1", "thermal shift delta Tm": 2.72}, {"compound": "CONC(=O)c1ccccc1Nc1cc(Nc2cc(C)nn2C(C)C)ncc1Cl", "thermal shift delta Tm": 0.63}, {"compound": "CNC(=O)c1cc(Oc2ccc(NC(=O)Nc3ccc(Cl)c(C(F)(F)F)c3)c(F)c2)ccn1", "note": "[Regorafenib (BAY 73-4506)]", "thermal shift delta Tm": 0.31}, {"compound": "c1cc(-c2cnn3cc(-c4ccc(OCCN5CCCCC5)cc4)cnc23)ccn1", "note": "[Dorsomorphin 2HCl]", "thermal shift delta Tm": -0.53}, {"compound": "CCCCCCCCCC(=O)CC(O)S(=O)(=O)O", "note": "(configuration not stated) [Sodium Houttuyfonate]", "thermal shift delta Tm": 1.15}, {"compound": "CC(C)[C@H](CO)Nc1nc(Nc2cccc(Cl)c2)c2ncn(C(C)C)c2n1", "note": "[Purvalanol A]", "thermal shift delta Tm": 2.77}, {"compound": "COc1ccc(Cl)c(Nc2nc3ccccc3nc2NS(=O)(=O)c2cccc(NC(=O)C(C)(C)N)c2)c1", "note": "[Pilaralisib (XL147)]", "thermal shift delta Tm": 0.77}, {"compound": "CC(C)Oc1ccc(-c2nn([C@@H](C)c3oc4ccc(F)cc4c(=O)c3-c3cccc(F)c3)c3ncnc(N)c23)cc1F", "thermal shift delta Tm": 1.03}, {"compound": "O=C(/C=C/c1ccc2ccccc2n1)c1ccncc1", "thermal shift delta Tm": 1.22}, {"compound": "CC(C)(O)CC(=O)NCCn1ccc2ncnc(Nc3ccc(Oc4cccc(C(F)(F)F)c4)c(Cl)c3)c21", "thermal shift delta Tm": 2.91}, {"compound": "CCOC(=O)c1cnc2ccc(-c3cncc(NS(=O)(=O)c4ccccc4)c3)cn12", "thermal shift delta Tm": 2.2}, {"compound": "N#Cc1c(NC(=O)c2cccc3ccccc23)sc2c1CCCC2", "note": "[JNK Inhibitor IX]", "thermal shift delta Tm": 1.35}, {"compound": "CN(C)Cc1cccc(N=C(c2ccccc2)c2c(O)[nH]c3cc(C(=O)N(C)C)ccc23)c1", "thermal shift delta Tm": 0.86}, {"compound": "O=c1c(-c2ccc(O)cc2)coc2cc(O)cc(O)c12", "note": "[Genistein]", "thermal shift delta Tm": -0.59}, {"compound": "CCn1c2ccccc2c2cc(Nc3ccnc(NCCCN4CCOCC4)n3)ccc21", "thermal shift delta Tm": 0.92}, {"compound": "N#CC(=C(/N)Sc1ccccc1N)/C(C#N)=C(\\N)Sc1ccccc1N", "thermal shift delta Tm": -0.44}, {"compound": "CCN(CC)CCCC(C)Nc1nc(C)cc(Nc2ccc3nc(C)cc(N)c3c2)n1", "note": "(configuration not stated)", "thermal shift delta Tm": 1.43}, {"compound": "c1cn2cc(-c3ccc4cn[nH]c4c3)nc(Nc3ccc(N4CCOCC4)cc3)c2n1", "note": "[Entospletinib (GS-9973)]", "thermal shift delta Tm": 2.14}, {"compound": "C[C@H]1CNC(=O)c2cnn3ccc(nc23)N[C@H](C)c2cc(F)ccc2O1", "thermal shift delta Tm": 0.38}, {"compound": "CC(C)c1cnn2c(NCc3ccccc3)cc(NCCCCCCN)nc12", "thermal shift delta Tm": 0.82}, {"compound": "C=CC(=O)Nc1cccc(Nc2nc(Nc3ccc(NC4CN(CCF)C4)cc3OC)ncc2C(F)(F)F)c1", "thermal shift delta Tm": 0.4}, {"compound": "CNC(=O)CN1CCC(Oc2cc3c(Nc4cccc(Cl)c4F)ncnc3cc2OC)CC1", "note": "[Sapitinib (AZD8931)]", "thermal shift delta Tm": 0.77}, {"compound": "C=CC(=O)Nc1cccc(Nc2nc(Nc3ccc(N4CCN(C(C)=O)CC4)cc3OC)ncc2C(F)(F)F)c1", "note": "[Rociletinib (CO-1686, AVL-301)]", "thermal shift delta Tm": 3.39}, {"compound": "O=C(c1ccc(/C=C/c2n[nH]c3ccccc23)cc1)N1CCNCC1", "thermal shift delta Tm": 1.7}, {"compound": "Cc1ccc(NC(=O)c2ccc(CN3CCN(C)CC3)cc2)cc1Nc1nc(-c2cccnc2)cs1", "note": "[Masitinib (AB1010)]", "thermal shift delta Tm": 0.04}, {"compound": "N#Cc1c(O)c2c(-c3ccc(-c4ccccc4O)cc3)csc2[nH]c1=O", "thermal shift delta Tm": 3.04}, {"compound": "CN1CC[C@H](c2c(O)cc(O)c3c(=O)cc(-c4ccccc4Cl)oc23)[C@H](O)C1", "note": "[Flavopiridol (Alvocidib)]", "thermal shift delta Tm": 0.96}, {"compound": "Cc1cnc(Nc2ccc(OCCN3CCCC3)cc2)nc1Nc1cccc(S(=O)(=O)NC(C)(C)C)c1", "thermal shift delta Tm": 2.1}, {"compound": "C[C@@H](Oc1ccc2[nH]nc(/C=C/c3cnn(CCO)c3)c2c1)c1c(Cl)cncc1Cl", "thermal shift delta Tm": 2.21}, {"compound": "Nc1cccc(-c2cc3c(Oc4cccc(O)c4)ncnc3[nH]2)c1", "thermal shift delta Tm": 2.04}, {"compound": "CN1CCC(COc2cnc(-c3cccc(Cn4nc(-c5cccc(C#N)c5)ccc4=O)c3)nc2)CC1", "thermal shift delta Tm": 0.71}, {"compound": "C[C@H](Nc1ncnc2nc[nH]c12)c1cc2cccc(Cl)c2c(=O)n1-c1ccccc1", "note": "[Duvelisib (IPI-145, INK1197)]", "thermal shift delta Tm": -0.45}, {"compound": "CCCCNc1ncc(C(=O)NCc2ccc(-n3ccnc3)cc2)c(NC2CCC(O)CC2)n1", "note": "(configuration not stated)", "thermal shift delta Tm": 2}]}]}
